# Screening data (PubChem BioAssay)
# HT1080-NT tox: qHTS for induction of synthetic lethality in tumor cells producing 2HG: qHTS for the HT-1080-NT fibrosarcoma cell line. HT-1080-NT fibrosarcoma viability, CellTiter-Glo ATP luminescence, 48 h. Potency, µM (titrated, usually from 46.1 µM), without a hit: at the highest dose activity, negative = less viability, hits mostly cytotoxic. 360,000 tested, 1.6% active. AID 686970, 2013;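 note: NT is the 2HG producing partner of a matched IDH1 knockdown line; potency is the fitted concentration of half-maximal effect; 0% = DMSO-treated cells and -100% = media-only wells without cells; nearly all actives have a fitted effect of over 55% in size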
#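 Toxicity toward the 2HG-producing NT line was scored as %Activity, normalised to DMSO and no-cell wells, from CellTiter-Glo luminescence after 48 hours' treatment.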
# IL-1B inflam inh: qHTS for Inhibitors of Inflammasome Signaling: IL-1-beta AlphaLISA Primary Screen. AID 743279, 2014. activity change, % at 57.5 µM. 360,000 tested, 4.7% active. THP-1 LPS/ATP IL-1B secretion, AlphaLISA, 16 h; hits give low values; in the data active = activity change below about -50%; inconclusive = mostly about -30% to -49%
#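 THP-1 cells pretreated 1 hr with compounds (up to 57.5 uM final), then stimulated with LPS (250 ng/mL final) plus ATP (1.25 mM final); secreted IL-1B measured by AlphaLISA after 16 hr, decreased signal indicating inhibition.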
# DT40 TDP1 CPT: qHTS for Inhibitors of human tyrosyl-DNA phosphodiesterase 1 (TDP1): qHTS in cells in presence of CPT | 420,000 tested, 12% active | Potency, µM (top dose mostly 46.2 µM), for inactives: top-dose activity change, negative = growth inhibition, usual class: inhibitors | chicken DT40 Tdp1-/-;hTDP1 cells + 20 nM CPT, ATP luminescence, 48 h | AID 686979, 2013; note: potency is the fitted concentration of half-maximal effect; nearly all actives have a fitted effect of over 55% in size
#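 Chicken DT40 Tdp1-/- cells complemented with human TDP1, 400 cells/well, exposed to compounds plus 20 nM camptothecin for at least 48 h at 37 C; viability read as ATP content by CellTiter-Glo luminescence.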
# uPA surface inh: qHTS for Inhibitors of Cell Surface uPA Generation; cell surface uPA generation assay, qHTS; Potency, µM (titrated, usually from 38.3 µM), for the others: at the highest dose activity change, negative = inhibition, actives largely listed as inhibitors; 330,000 tested, 0.31% active; active = well fitted inhibition curve with a large enough effect; inconclusive = small, poorly fitted or top-dose-only effect; inactive = no such curve, though single readings can be large or run the other way; tested in mouse RAW 264.7 cells; note: potency is the fitted concentration of half-maximal effect; nearly all actives have a fitted effect of over 55% in size
# DT40 TDP1 no CPT: qHTS for Inhibitors of human tyrosyl-DNA phosphodiesterase 1 (TDP1): qHTS in cells in absence of CPT | 420,000 tested, 15% active | DT40 Tdp1-/- hTDP1 cells, no CPT, ATP luminescence, 48 h | Potency, µM (series often up to 46.2 µM), inactives show at the highest dose activity change, negative = growth inhibition, most hits filed as inhibitors | AID 686978, 2013; note: potency is the fitted concentration of half-maximal effect; nearly all actives have a fitted effect of over 55% in size
#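 Chicken DT40 Tdp1-/- cells stably complemented with human TDP1 were seeded at 400 cells/well with DMSO in place of 20 nM camptothecin. After compound pinning, cells grew at least 48 hr at 37 °C; viability read by CellTiter-Glo luminescence.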
# HT1080 IDH1KD tx: qHTS for induction of synthetic lethality in tumor cells producing 2HG: qHTS for the HT-1080-IDH1KD cell line; HT-1080 IDH1 knockdown viability, ATP luminescence, 48 h; Potency, µM (top dose mostly 46.1 µM), inactives show top-dose activity, negative = toxicity, actives largely listed as cytotoxic; 360,000 tested, 2% active;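 note: potency is the fitted concentration of half-maximal effect; 0% = DMSO wells and -100% = cell-free medium wells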
#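 In this qHTS, HT-1080 cells depleted of IDH1 are exposed for 48 h at 37 °C to compound titrations. Toxicity is scored from CellTiter-Glo luminescence, with DMSO as full viability and medium alone as none.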
# Active calls of the source: *; i = inactive; ? = inconclusive; . = no result given; ! = not active in a repeat; [ ] = remark or other dose. A selection: hits, their analogues and other compounds. The true share with any hit is near 19%. Unless noted, calls come from the whole dose curve; as a rule, active = well fitted curve in the direction sought with a large enough effect; inconclusive = small, poorly fitted or top-dose-only effect, or another doubt; inactive = no such curve, though single readings can be large; an effect the other way counts as inactive or inconclusive. Unless noted, % is set by controls: 0 for no effect and ±100 for the full control effect.
SMILES,HT1080-NT tox,IL-1B inflam inh,DT40 TDP1 CPT,uPA surface inh,DT40 TDP1 no CPT,HT1080 IDH1KD tx
CC12CCC(=O)N1C(C(=O)NCCN1C(=O)S/C(=C\c3ccc(F)cc3)C1=O)CS2 (stereo not drawn),1%,-63*,?,-5%,?,2%
O=C(O)c1ccccc1OC(C(=O)Nc1cc(Cl)cc(Cl)c1)c1ccccc1 (stereo not drawn),?,23,29µM*,0%,26µM*,0%
CSC1=NC=C(C#N)C2=NC(c3ccc(Cl)cc3)NN12 (stereo not drawn),24%,-11,?,.,?,12%
COc1ccc(C(=O)NC(=S)NNC(=O)c2cnccn2)cc1,?,23,21µM*,-1%,21µM*,2.9µM*
Cc1ccc(C)c(N2C(=O)N(Cc3ccccc3C)c3ccccc3S2(=O)=O)c1,.,.,18µM*,.,29µM*,.
CCN1C(=O)[C@@H]2[C@@H](c3ccc(SC4CCCCC4)cc3)N3CCCC[C@@]3(C(=O)OC)[C@@H]2C1=O,0%,-2,?,15%,?,-1%
Oc1cc2c(cc1O)[C@H](c1ccccc1)CNCC2,.,.,27µM*,.,27µM*,.
Cc1ccn2c(=O)nc(SCC(=O)c3ccc(Cl)cc3)nc2c1,-8%,-4,?,16%,?,-3%
CCN(CCCNC(=O)CN1N=C(c2ccc(C)cc2)CCC1=O)c1ccccc1,.,.,?,.,23µM*,.
CO[C@H]1[C@H](NC(=O)c2ccsc2)c2ccccc2C12CCN(Cc1cccn1-c1ccccn1)CC2,.,.,10%[9.04 µM],.,-26%,.
Cc1cc(C(=O)CN2C(=O)C(=O)N(C3CCCC3)C2=O)c(C)n1CCc1ccc(F)cc1,-13%,33,18µM*,8%,?,-2%
CCOC(=O)/C(=N\Nc1ccccc1)S(=O)(=O)c1ccccc1,-4%,-10,-18%,.,?,-2%
CCOC(=O)c1c(C)cc2c(CO)n[nH]c(=O)c2c1C,-5%,-11,?,.,?,-11%
Cc1nn(-c2ccccn2)c2c1C(=O)CC(C)(C)C2Br (stereo not drawn),?,30,16µM*,-7%,?,?
Cc1cc(=O)n(C)c(=O)n1CCCCCCOc1cccc([N+](=O)[O-])c1,13%,-1,26µM*,-5%,16µM*,1%
Cc1oc(-c2ccc(F)cc2)nc1CN1CCCC(C(=O)N2CCOCC2)C1 (stereo not drawn),9%,-6,-27%,-3%,-2%,0%
COc1cccc(C(=O)Oc2c(Sc3ccc(C)cc3)c(C)nn2C(C)(C)C)c1OC,.,.,16µM*,.,23µM*,.
CCN1CCN(c2cc(C)c3cc(NC(=O)Cc4ccc(OC)c(OC)c4)ccc3n2)CC1,-17%,-28,-18%,-16%,-15%,-16%
Cc1cc2ccccn2c1C(=O)c1ccc(S(=O)(=O)N(C)C)cc1,-27%,?,18µM*,-6%,23µM*,-18%
Cc1cc(C)nc(Nc2nc(C(N)Cc3ccccc3)cs2)n1 (stereo not drawn),5.8µM*,7,5.8µM*,.,5.2µM*,7.3µM*
O=C(CCN1C(=O)/C(=C\c2ccccc2)SC1=S)Nc1ccc(C(=O)O)cc1,-24%,30,7%,2%,-2%,4%
CCn1cc(Cl)c(C(=O)Nc2c(C)nn(Cc3c(F)c(F)c(F)c(F)c3F)c2C)n1,7%,-8,15µM*,-2%,?,0%
Oc1ccc(/C=N/Nc2ncc(Br)cn2)c(O)c1,-22%,83,7.3µM*,-14%,7.3µM*,?
C=CCOc1nc2c(c(=O)n(Cc3ccc(Cl)cc3)c(=O)n2C)n1C,14%,-11,?,-16%,12µM*,6%
O=C1CSc2ccc(S(=O)(=O)CCC(=O)NC3CCCCC3)cc2N1,9%,24,3%,9%,?,5%
SMILES,HT1080-NT tox,IL-1B inflam inh,DT40 TDP1 CPT,uPA surface inh,DT40 TDP1 no CPT,HT1080 IDH1KD tx
O=C1N[C@@H](Cc2ccccc2)C(=O)N2CCCC12 (stereo partly drawn),6%,15,-10%,11%,-11%,11%
COc1ccc(-c2noc(CSc3nnc(-c4ccccc4)n3C)n2)cc1,6%,-2,23µM*!,.,15µM*!,-14%
O=C(N/N=C/c1ccccc1)c1ccc(CN2C(=O)c3cccc4cccc2c34)cc1,21µM*,17,-12%,-3%,-19%,?
CC(C)(C)c1ccc(C(O)c2ncc(-c3ccccc3)[nH]2)cc1 (stereo not drawn),-28%,-24,?,.,-18%,?
CCc1ccccc1N(C(=O)CNC(=O)c1ccco1)C(C(=O)NC1CCCC1)c1cccnc1 (stereo not drawn),19%,5,-3%,-1%,-19%,28%
CN(C)c1ccc(P(=O)(OC2CCCCC2)C(O)c2cccnc2)cc1 (stereo not drawn),2%,9,-5%,-1%,-17%,1%
Cc1cc(C=O)c(C)n1-c1ccc(N2CCOCC2)c([N+](=O)[O-])c1,-9%,-4,?,5%,?,-13%
CCc1cc(=O)oc2c3c(c(Cl)cc12)OCN(Cc1cccc(OC)c1)C3,.,.,-24%,.,-19%,.
CCN(CC)CCCNC(=O)c1ccc2c(c1)sc1nc(-c3ccc(C)cc3)cn12,.,.,2.3µM*,.,2.3µM*,.
Cc1c(C(=O)OC2CCCC2C)[nH]c2c1C(=O)CCC2 (stereo not drawn),1%,-10,21µM*,-10%,?,2%
CC(=O)N1CCC(N(Cc2ccco2)C(=O)Nc2cccc(C)c2)CC1,.,.,1%,.,?,.
COc1ccc(N2CCN(C(=O)c3cn(CC(C)C)c(=O)c4c3c3ccccc3n4C)CC2)cc1,.,.,?,.,23µM*,.
CCC(C)(C)C1CCC(=NNC(=S)Nc2ccccc2)CC1 (stereo not drawn),2%,-5,?,0%,15µM*,-8%
CCC(=O)Nc1ccc(N2CCN(C(=O)c3ccco3)CC2)c(Cl)c1,-9%,i,-11%,8%,?,-23%
CC(C)OCCCNC(=O)c1c(N)n(/N=C/c2ccccn2)c2nc3ccccc3nc12,22%,-10,?,2%,23µM*,9%
COc1ccc(CCNC(=O)c2ccc(N(C)S(=O)(=O)c3ccc(C)cc3)cc2)cc1OC,?,-4,21µM*,-6%,21µM*,-11%
CN(c1ccccc1)S(=O)(=O)c1cccc(NC(=O)c2ccc(=O)[nH]c2)c1,-1%,43,?,-3%,?,-1%
